Results taken from PubChem BioAssay (Tox21).
Values without a mark were called inactive. Inconclusive results are not listed. Entries that show only a call come without a potency. The source made the active and inactive calls. Unless noted, calls come from the whole dose curve; as a rule, active = well fitted curve in the direction sought with a large enough effect in the repeat runs; inconclusive = weak or mixed curves; inactive = flat fitted curve, though single readings scatter.

Key:
[1] = qHTS assay to test for compound auto fluorescence at 535 nm (green) in HEK293 cells (AID 720680); conditions: green autofluorescence 485/535 nm; series mostly up to 91.3 µM
[2] = qHTS assay to test for compound auto fluorescence at 460 nm (blue) in HEK293 cell free culture (AID 720681); conditions: cell-free medium, autofluorescence 405/460 nm (blue); series mostly up to 91.3 µM; note: potency is the fitted concentration of half-maximal effect
Procedure, shortened: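 Test compounds were pinned into cell-free culture medium (DMEM with 10% FBS) and fluorescence was read directly at Ex/Em 405/460 nm. Signals were expressed as fluorescence equivalents of triamterene, with DMSO vehicle as control.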

[3] = qHTS assay to test for compound auto fluorescence at 535 nm (green) in HEK293 cell free culture (AID 720682); conditions: cell-free medium, green autofluorescence 485/535 nm, hits give high values; series mostly up to 91.3 µM
Procedure, shortened: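 Fluorescein serves as the green reference fluorophore; each compound's intrinsic emission at 535 nm (excitation 485 nm) is reported as an equivalent amount of that dye, measured in serum-containing DMEM without cells.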

[4] = qHTS assay to test for compound auto fluorescence at 590 nm (red) in HEK293 cell free culture (AID 720683); conditions: cell-free medium autofluorescence, Ex540/Em590 red; series mostly up to 91.3 µM
Procedure, shortened: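 Tox21 10K library compounds were pinned into cell-free DMEM with 10% FBS and fluorescence was read at excitation 540 nm. Activity is expressed as Rose Bengal sodium equivalency.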

[5] = qHTS assay to test for compound auto fluorescence at 590 nm (red) in HepG2 cell free culture (AID 720684); conditions: cell-free medium autofluorescence, red 540/590 nm; series mostly up to 91.3 µM
Procedure, shortened: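 Readout: intrinsic compound fluorescence at 590 nm emission after 540 nm excitation, scaled to Rose Bengal sodium. Matrix was cell-free MEM with 10% FBS; DMSO vehicle wells served as control.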

[6] = qHTS assay to test for compound auto fluorescence at 460 nm (blue) in HepG2 cell free culture (AID 720685); conditions: Cell-free culture medium, blue autofluorescence 405/460 nm; series mostly up to 91.3 µM; note: potency is the fitted concentration of half-maximal effect
Procedure, shortened: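 Cell-free plates of MEM plus 10% FBS received 23 nL compound or DMSO vehicle; blue-channel (405/460 nm) intensity scored against triamterene as reference fluorophore.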

[7] = qHTS assay to test for compound auto fluorescence at 535 nm (green) in HepG2 cell free culture (AID 720686); conditions: Cell-free medium, green autofluorescence 485/535 nm; series mostly up to 91.3 µM
[8] = qHTS assay to test for compound auto fluorescence at 460 nm (blue) in HepG2 cells (AID 720687); conditions: autofluorescence 405/460 nm, 1 h; series mostly up to 91.3 µM; note: potency is the fitted concentration of half-maximal effect
Procedure, shortened: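 Cells (2,000/well in MEM with 10% FBS) attached overnight at 37 C, then were exposed to compound or DMSO for 1 hr at 37 C, 5% CO2. Fluorescence read at Ex/Em 405/460 nm, expressed as triamterene-equivalent signal.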

[9] = molecular target: Glucocorticoid receptor (Homo sapiens) (UniProt P04150); experiment: qHTS assay to identify small molecule agonists of the glucocorticoid receptor (GR) signaling pathway (AID 720691; active = well fitted activation curve with a large enough effect in the signal ratio in the repeat runs, not every such curve was filed as active; the % refers to the signal ratio); conditions: GR-bla HeLa, beta-lactamase reporter ratio, 18 h; series mostly up to 62.4 µM
Procedure, shortened: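 Measures GR pathway activation through a GRE-beta-lactamase reporter stably integrated in HeLa cells, with 18 h compound treatment at 37 C and fluorescence detection using a FRET substrate.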
Tags give direction and shape of the fitted curve or compound fluorescence and quenching.

Chain of Glucocorticoid receptor (Homo sapiens) (P04150 whole entry, looked up): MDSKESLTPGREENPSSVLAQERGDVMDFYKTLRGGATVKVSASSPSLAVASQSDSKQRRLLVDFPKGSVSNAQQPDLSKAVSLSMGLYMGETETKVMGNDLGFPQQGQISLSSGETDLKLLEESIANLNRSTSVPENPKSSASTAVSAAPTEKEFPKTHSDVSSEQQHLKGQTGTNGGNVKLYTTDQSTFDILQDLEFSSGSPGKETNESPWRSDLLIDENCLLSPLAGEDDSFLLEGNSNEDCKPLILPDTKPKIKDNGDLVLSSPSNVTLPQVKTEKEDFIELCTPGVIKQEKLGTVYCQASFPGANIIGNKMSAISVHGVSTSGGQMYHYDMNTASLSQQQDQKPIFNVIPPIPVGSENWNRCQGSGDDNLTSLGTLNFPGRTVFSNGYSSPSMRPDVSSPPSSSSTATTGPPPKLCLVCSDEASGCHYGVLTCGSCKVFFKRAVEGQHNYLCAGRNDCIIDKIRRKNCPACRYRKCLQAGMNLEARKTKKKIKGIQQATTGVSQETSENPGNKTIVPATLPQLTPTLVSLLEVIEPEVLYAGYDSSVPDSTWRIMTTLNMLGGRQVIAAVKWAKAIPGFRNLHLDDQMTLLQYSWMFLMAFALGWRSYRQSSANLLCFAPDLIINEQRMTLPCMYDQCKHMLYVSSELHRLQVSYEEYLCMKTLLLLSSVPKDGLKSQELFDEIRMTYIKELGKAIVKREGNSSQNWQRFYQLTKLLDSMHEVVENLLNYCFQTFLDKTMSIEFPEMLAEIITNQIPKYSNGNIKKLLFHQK

Oc1ccc(C2(c3ccc(O)cc3)c3ccccc3-c3ccccc32)cc1
outcome [1]: inactive
Potency [2]: inactive
outcome [3]: inactive
outcome [4]: inactive
outcome [5]: inactive
Potency [6]: inactive
outcome [7]: inactive
Potency [8]: inactive

CN(C)C(=S)[S-].CN(C)C(=S)[S-].[Cu+2]
fluorescence, % of fluorescein [1]: -0.0159% [at 18.6 µM]
fluorescence, % of fluorescent control [2]: -0.0097% [at 18.6 µM]
activity change [3]: 0.0031% [at 18.6 µM]
fluorescence, % of fluorescent control [4]: 0.0139% [at 18.6 µM]
fluorescence, % of Rose Bengal [5]: 0.0949% [at 18.6 µM]
fluorescence, % of fluorescent control [6]: -0.0974% [at 18.6 µM]
fluorescence, % of fluorescein control [7]: 0.0404% [at 18.6 µM]
fluorescence, % of fluorescent control [8]: 0.125% [at 18.6 µM]

O=C(Nc1ccc2[nH]ccc2c1)c1cc2cc(F)ccc2n1Cc1cccc(F)c1
outcome [1]: inactive
Potency [2]: inactive
outcome [3]: inactive
outcome [4]: inactive
outcome [5]: inactive
Potency [6]: inactive
outcome [7]: inactive
Potency [8]: inactive

c1ccc2c(c1)[nH]c1cnccc12
outcome [1]: inactive
Potency [2]: inactive
outcome [3]: inactive
outcome [4]: inactive
outcome [5]: inactive
Potency [6]: inactive
outcome [7]: inactive

CN(C)C(=S)S
outcome [1]: inactive
Potency [2]: inactive
outcome [3]: inactive
outcome [4]: inactive
outcome [5]: inactive
Potency [6]: inactive
outcome [7]: inactive
Potency [8]: inactive

[Hg+2].[I-].[I-]
outcome [1]: inactive
Potency [2]: inactive
outcome [3]: inactive
outcome [4]: inactive
outcome [5]: inactive
Potency [6]: inactive
outcome [7]: inactive
Potency [8]: inactive

CCCCCCCCCCCCCCC(Br)C(=O)O (stereo unspecified)
outcome [1]: inactive
Potency [2]: inactive
outcome [3]: inactive
outcome [4]: inactive
outcome [5]: inactive
Potency [6]: inactive
outcome [7]: inactive
Potency [8]: inactive

CC(C)(C)OO
outcome [1]: inactive
Potency [2]: inactive
outcome [3]: inactive
outcome [4]: inactive
outcome [5]: inactive
Potency [6]: inactive
outcome [7]: inactive
Potency [8]: inactive

Cc1ccc(OP(=O)(Oc2ccccc2)Oc2ccccc2)cc1
outcome [1]: inactive
Potency [2]: inactive
outcome [3]: inactive
outcome [4]: inactive
outcome [5]: inactive
Potency [6]: inactive
outcome [7]: inactive
Potency [8]: inactive

CCCCCCCCCCCCCCCC[n+]1ccccc1
outcome [1]: inactive
Potency [2]: inactive
outcome [3]: inactive
outcome [4]: inactive
outcome [5]: inactive
Potency [6]: inactive
outcome [7]: inactive
Potency [8]: inactive

Clc1ccc(-c2ccc(Cl)c(Cl)c2Cl)c(Cl)c1Cl
outcome [1]: inactive
Potency [2]: inactive
outcome [3]: inactive
outcome [4]: inactive
outcome [5]: inactive
Potency [6]: inactive
outcome [7]: inactive
Potency [8]: inactive

CC[C@H]1C[C@@H]2C[C@H]3c4[nH]c5ccc(OC)cc5c4CCN(C2)[C@@H]13
outcome [1]: inactive
Potency [2]: inactive
outcome [3]: inactive
outcome [4]: inactive
outcome [5]: inactive
Potency [6]: inactive
outcome [7]: inactive
Potency [8]: inactive

Oc1ccc(C(c2ccc(O)cc2)(C(F)(F)F)C(F)(F)F)cc1
outcome [1]: inactive
Potency [2]: inactive
outcome [3]: inactive
outcome [4]: inactive
outcome [5]: inactive
Potency [6]: inactive
outcome [7]: inactive
Potency [8]: inactive

c1ccc2c(c1)OCC(C1=NCCN1)O2 (stereo unspecified)
outcome [1]: inactive
Potency [2]: inactive
outcome [3]: inactive
outcome [4]: inactive
outcome [5]: inactive
Potency [6]: inactive
outcome [7]: inactive
Potency [8]: inactive

Oc1c(Cl)c(Cl)cc(Cl)c1Cl
outcome [1]: inactive
Potency [2]: inactive
outcome [3]: inactive
outcome [4]: inactive
outcome [5]: inactive
Potency [6]: inactive
outcome [7]: inactive
Potency [8]: inactive

CC(C)N1C(=O)N(c2ccccc2)CSC1=NC(C)(C)C
outcome [1]: inactive
Potency [2]: inactive
outcome [3]: inactive
outcome [4]: inactive
outcome [5]: inactive
Potency [6]: inactive
outcome [7]: inactive
Potency [8]: inactive
Potency [9]: inactive

Cc1cc(N=Nc2ccccc2C)ccc1N
outcome [1]: inactive
Potency [2]: inactive
outcome [3]: inactive
outcome [4]: inactive
outcome [5]: inactive
Potency [6]: inactive
outcome [7]: inactive
Potency [8]: inactive
Potency [9]: inactive

CC(=O)C(Cl)(Cl)Cl
outcome [1]: inactive
Potency [2]: inactive
outcome [3]: inactive
outcome [4]: inactive
outcome [5]: inactive
Potency [6]: inactive
outcome [7]: inactive
Potency [8]: inactive
Potency [9]: inactive

CC1(C)[C@H](C(=O)O[C@H](C#N)c2cccc(Oc3ccccc3)c2)[C@@H]1/C=C(\Cl)C(F)(F)F
outcome [1]: inactive
Potency [2]: inactive
outcome [3]: inactive
outcome [4]: inactive
outcome [5]: inactive
Potency [6]: inactive
outcome [7]: inactive
Potency [8]: inactive
Potency [9]: inactive

Oc1ccc2ccc3cccc4ccc1c2c34
outcome [1]: inactive
Potency [2]: 44.7 µM (active)
outcome [3]: inactive
outcome [4]: inactive
outcome [5]: inactive
Potency [6]: 39.8 µM [fluorescent] (active)
outcome [7]: inactive
Potency [8]: 35.5 µM [fluorescent] (active)
Potency [9]: inactive

CCOP(=O)(NC(C)C)Oc1ccc(SC)c(C)c1 (stereo unspecified)
outcome [1]: inactive
Potency [2]: inactive
outcome [3]: inactive
outcome [4]: inactive
outcome [5]: inactive
Potency [6]: inactive
outcome [7]: inactive
Potency [8]: inactive
Potency [9]: inactive

CC(=O)OC1(c2ccccc2)CCN(CCc2ccccc2)CC1
outcome [1]: inactive
Potency [2]: inactive
outcome [3]: inactive
outcome [4]: inactive
outcome [5]: inactive
Potency [6]: inactive
outcome [7]: inactive
Potency [8]: inactive
